# Pf growth 48h = Primary qHTS for delayed death inhibitors of the malarial parasite plastid, 48 hour incubation; P. falciparum luciferase growth in erythrocytes, 48 h; Potency, µM (series often up to 28.7 µM), inactives show at the highest dose activity change, negative = inhibition, hits mostly inhibitors; actives 5.9% (n = 310,000); AID 504832, 2011; active = well fitted inhibition curve with a large enough effect; inconclusive = small, poorly fitted or top-dose-only effect, or another doubt; inactive = no such curve, though single readings can be large or run the other way; note: % is set by controls: 0 for no effect and ±100 for the full control effect
#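 In quantitative HTS format, infected erythrocytes bearing luciferase-reporter parasites were treated for a single generation at 37 C. Luminescence after adding detection reagent served as the growth measure.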
# NS1 function inh = qHTS Assay for Inhibitors of Influenza NS1 Protein Function; Potency, µM (top dose mostly 46.1 µM), without a hit: top-dose activity, positive = more growth; actives 0.4% (n = 270,000); AID 2326, 2010; note: actives are rising curves; nearly all actives have a fitted effect of over 50% in size
#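 Growth recovery, yeast-based: influenza A NS1 expressed in S. cerevisiae causes slow growth, and suppressors are detected by OD600. The parent strain without NS1 is used as positive control.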
# SARS PLpro yeast = qHTS of Yeast-based Assay for SARS-CoV PLP. actives 0.19% (n = 330,000). S. cerevisiae expressing SARS-CoV PLpro, growth rescue. Potency, µM (titrated, usually from 32.9 µM), for inactives: at the highest dose activity, positive = growth rescue, usual class: activators; note: 0% is about no effect; nearly all actives have a fitted effect of over 55% in size
# Pf growth 96h = Primary qHTS for delayed death inhibitors of the malarial parasite plastid, 96 hour incubation. Potency, µM (series often up to 28.7 µM), inactives show at the highest dose activity change, negative = inhibition, hits mostly inhibitors. P. falciparum luciferase reporter growth, 96 h. actives 6.9% (n = 320,000); active = well fitted inhibition curve with a large enough effect; inconclusive = small, poorly fitted or top-dose-only effect, or another doubt; inactive = no such curve, though single readings can be large or run the other way; note: % is set by controls: 0 for no effect and ±100 for the full control effect
#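 Compounds incubated with erythrocytes infected by luciferase-expressing P. falciparum (2% hematocrit, 0.05% parasitemia final) for 96 hours, 37 C in 5% CO2. Growth inhibition scored as decreased luciferase luminescence.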
# * marks the source's active call; other numbers are inactive results; ? = inconclusive; / = not tested or not shown; [ ] = another dose, or the depositor's remark. This is a sample that favours compounds with a hit; in the whole collection about 10% have one here. Unless noted, calls come from the whole dose curve. Potency is the fitted concentration of half-maximal effect.
SMILES,Pf growth 48h,NS1 function inh,SARS PLpro yeast,Pf growth 96h
COc1ccc(S(=O)(=O)N2CCOCC2)cc1NC(=O)CCc1c[nH]c2ccccc12,?,/,3.9%,-24.9%
N#C/C(=C/c1cn(-c2ccccc2)nc1-c1cccc(S(=O)(=O)N2CCCC2)c1)C(=O)NCc1ccco1,10.4µM*,20.3%,-1.0%,10.4µM*
C#CCOCCOCCOCCNc1nc(N2CCN(C(=O)Cn3cc(CCCN=C(N)N)nn3)CC2)nc(N2CCN(C(=O)[C@H]([C@@H](C)CC)n3cc(CCCCN)nn3)CC2)n1,?,/,3.7%,?
Cc1ccc(OCCC(=O)N(CCC(C)C)c2c(N)n(Cc3ccccc3)c(=O)[nH]c2=O)cc1,10.4µM*,/,-0.8%,?
O=C(NCc1ccco1)c1ccc(Cn2c(=O)c3sccc3n(Cc3cccc(F)c3)c2=O)cc1,/,?,0.4%,2.62µM*
CC(C)(C)NS(=O)(=O)c1ccc(CCC(=O)NCc2ccco2)cc1,-28.4%,0.9%,2.1%,11.7µM*
Cc1cc(C)c(S(=O)(=O)N2CCN(C(=O)c3cc4ccccc4o3)CC2)c(C)c1,?,/,-2.0%,?
COc1cccc(-n2nnnc2SCC(=O)c2cc(OC)ccc2OC)c1,21.0%,0.0%,0.3%,11.7µM*
CCOc1ccccc1NC(=O)CSc1nnnn1-c1ccc(C(=O)OC)cc1,12.7%,-4.6%,-7.4%,4.15µM*
COc1ccc(CNCC(C)NCc2ccc(OC)c(OC)c2)cc1OC (configuration not stated),-1.8%,4.2%,0.7%,?
COc1ccccc1Sc1nc(-c2ccccn2)ncc1OC,?,/,2.1%,?
Cc1ccc2[nH]c3c(c2c1)CCCC3NC(=O)CCl (configuration not stated),2.33µM*,-25.6%,-11.7%,13.1µM*
Cc1cccc(C)c1OCC(=O)N[C@@H](Cc1ccccc1)[C@@H](O)C[C@H](Cc1ccccc1)NC(=O)[C@H](C(C)C)N1CCCNC1=O,3.38µM*,/,/,6.75µM*
CCOc1cc(/C=N/NC(=O)c2ccccc2OCc2ccc(F)cc2)ccc1O,8.28µM*,/,-11.3%,?
COc1ccc(S(=O)(=O)N2CCC(C(=O)NCc3ccco3)CC2)cc1,3.29µM*,-2.8%,5.6%,?
COC(=O)c1ccc(C(C(=O)NC2CCCCC2)N(CCc2ccccc2)C(=O)Cc2cccs2)cc1 (configuration not stated),21.0%,-3.8%,7.6%,?
COc1ccc(NC(=O)CSc2nnc(C)n2N)cc1S(=O)(=O)N1CCCCC1,-9.7%,/,1.9%,9.5%
CCn1c(=O)c(=O)[nH]c2c(=O)oc3ccc(S(=O)(=O)Nc4ccccc4)cc3c21,0.9%,-11.3%,3.5%,5.0%
CCCCCCOc1ccc(/C(C)=N/NC2=NCCN2)cc1[N+](=O)[O-],?,9.6%,-3.5%,27.9%
c1ccc(-c2csc(Nc3ccc4c(c3)OCCO4)n2)cc1,42.9%,6.4%,/,101.8%
O=C(NCCc1ccccn1)c1cc(-c2ccc(Cl)c(Cl)c2Cl)nc2ccccc12,?,-30.7%,-12.9%,?
COc1cccc(C2CC(c3ccc(F)cc3)Nc3nc(N)nn32)c1 (configuration not stated),-0.3%,6.6%,0.8%,0.6%
COc1cc(NC(=O)c2cccc(Br)c2)nc(OC)n1,186.7%,-8.0%,-1.7%,2.94µM*
Cc1ccc(NC(=O)CN2CCC(NC(=O)c3ccccc3F)CC2)cc1C,-6.4%,-19.6%,-1.6%,25.6%
CCOC(=O)c1cc2c(=O)n3cccc(C)c3nc2n(CCOC)c1=NC(C)=O,?,-2.1%,-1.2%,6.57µM*
SMILES,Pf growth 48h,NS1 function inh,SARS PLpro yeast,Pf growth 96h
COc1ccc(O)c(C(=O)c2cnc3nc4ccccc4n3c2)c1,28.6%,-10.1%,-17.4%,0.0%
Cn1c(=O)c2sccc2n2c(CCCC(=O)NC3CCN(Cc4ccccc4)CC3)nnc12,11.0%,4.0%,0.7%,?
COC(=O)C1=CN(C2CC2)C=C(C(=O)OC)C1c1ccc(C(=O)OC)cc1,?,1.3%,-15.1%,224.7%
Cc1csc2c(SCC(=O)NNC(=O)C(Cl)Cl)ncnc12,3.29µM*,-6.6%,-1.2%,?
O=C1OC2(CCCCC2)CC2=C1C1O[C@](CCCCN3C(=O)c4ccccc4C3=O)(Cc3ccccc31)O2,1.51µM*,-1.0%,0.9%[6.58 µM],?
NC(N)=NC(N)=Nc1ccc(O)cc1,?,2.1%,-1.4%,-2.8%
CC(C)CNC(=O)c1cccc(Cn2cc(Cl)cn2)c1,-4.2%,-14.5%,4.6%,10.4µM*
CC(C(=O)O)n1c(-c2ccn[nH]2)n[nH]c1=S (configuration not stated),34.9%,5.3%,0.3%,19.8%
CCc1ccc2oc(=O)cc(CN3CCN(Cc4ccccc4)CC3)c2c1,?,5.0%,-2.3%,?
Cc1ccc(S(=O)(=O)N2CCN(C(=O)c3ccc(S(=O)(=O)N4CCCC4)cc3)CC2)cc1,?,7.3%,-4.1%,7.38µM*
COc1cnc(-c2ccccn2)nc1Sc1ccc(C)cc1,11.7µM*,/,?,?
CC(=O)Nc1ccc(Sc2ncccc2C(=O)Nc2ccc(F)cc2)cn1,13.1µM*,4.3%,-4.3%,6.57µM*
Cc1cc(C)cc(-c2nnc(SCC(=O)N3CCN(C(=O)c4ccco4)CC3)o2)c1,?,0.6%,5.3%,11.7µM*
CCOC(=O)C1CCCN(C(=O)c2ccc3nc(-c4ccccc4)c(-c4ccccc4)nc3c2)C1 (configuration not stated),?,14.0%,1.0%,13.1µM*
COc1ccc(CN2CCN(CC(=O)Nc3ccccc3C(=O)NC3CC3)CC2)cc1F,10.4µM*,/,5.6%,?
CN(CC(=O)Nc1ccc(Cl)c(C(F)(F)F)c1)C(=O)CCCNC(=O)c1ccc(Cl)cc1,48.4%,/,-4.5%,42.6%
CC(=O)NS(=O)(=O)c1ccc(NS(=O)(=O)c2ccccc2[N+](=O)[O-])cc1,5.5%,-0.8%,-0.2%,0.0%
Cc1ccc(C)c(S(=O)(=O)N2CCN(C(=O)Cc3ccc(S(=O)(=O)N4CCOCC4)s3)CC2)c1,?,/,0.2%,?
Oc1[nH]c2ccccc2c1N=NC(=S)N1CCOCC1,0.586µM*,-62.4%,-4.5%,0.586µM*
CC1CCCN(CCCNC(=O)c2cn(C)c3ccc(S(=O)(=O)N(C)C4CCCCC4)cc3c2=O)C1 (configuration not stated),13.1µM*,5.4%,-1.0%,20.7%
CCN(CC)CCCNC(=O)c1cn(CC)c2ccc(S(=O)(=O)N3CCc4ccccc4C3)cc2c1=O,-16.1%,/,-3.0%,?
O=C(Nc1cccc(F)c1)c1c(F)c(F)c(F)c(F)c1F,13.1µM*,-43.0%,-21.2%,/
CCn1c(SCC(=O)Nc2nccc(C)n2)nc2ccccc21,37.4%,-2.1%,0.6%,93.1%

# Source: PubChem (National Center for Advancing Translational Sciences (NCATS))
